Screening data as filed in PubChem BioAssay.
HEK cytotox = Cytotoxic Profiling in HEK 293 Cell Line of Diverse Libraries Using Quantitative High-Throughput Screening. HEK 293 viability, ATP luminescence (CellTiter-Glo), 48-72 h. Potency, µM (highest dose often 115 µM), usual class: inhibitors. actives 6.6% (n = 94,000). AID 1345083, 2018; also: nearly all actives have a fitted effect of over 60% in size
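ATP-coupled CellTiter-Glo luminescence served as viability read-out, recorded 10 min after reagent addition at room temperature. HEK 293 cells, 250 cells/well, had been incubated with pintool-transferred compound for 48 or 72 hr at 37 degree Celsius.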
FLuc inh = Firefly luciferase inhibition profiling of diverse chemical library using quantitative high-throughput screening; purified P. pyralis luciferase, luminescence, biochemical; AID 1347043, 2019; Luciferin 4-monooxygenase (Photinus pyralis), P08659; Potency, µM (top dose mostly 115 µM), usual class: inhibitors; actives 2.5% (n = 76,000); also: nearly all actives have a fitted effect of over 65% in size
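Cell-free enzyme assay, 10nM P. pyralis luciferase, luciferin and ATP each at 10uM. Inhibition profiled over a 6-point titration, read as luminescence.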
3T3 cytotox = Cytotoxic Profiling in NIH 3T3 Cell Line of Diverse Libraries Using Quantitative High-Throughput Screening; NIH 3T3 viability, CellTiter-Glo ATP luminescence, 48-72 h; Potency, µM (titrated, usually from 96.7 µM), most hits filed as inhibitors; AID 1345082, 2018; actives 4.3% (n = 94,000); also: nearly all actives have a fitted effect of over 55% in size
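First NIH 3T3 cells are plated at 400 cells/well; next compound is pinned in; then plates incubate 48 or 72 hr at 37 °C; finally CellTiter-Glo is added and luminescence read after 10 min.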
NPR1 antag = Natriuretic polypeptide receptor (hNpr1) antagonism - Primary qHTS; Atrial natriuretic peptide receptor 1 (Homo sapiens), P16066; HEK293 hNpr1 GloSensor cGMP, ANP-stimulated luminescence; Potency, µM (doses to about 46.3 µM), hits mostly inhibitors; actives 1.6% (n = 76,000); calls by dose curve; also: nearly all actives have a fitted effect of over 60% in size
Target sequence (P16066 whole entry, looked up): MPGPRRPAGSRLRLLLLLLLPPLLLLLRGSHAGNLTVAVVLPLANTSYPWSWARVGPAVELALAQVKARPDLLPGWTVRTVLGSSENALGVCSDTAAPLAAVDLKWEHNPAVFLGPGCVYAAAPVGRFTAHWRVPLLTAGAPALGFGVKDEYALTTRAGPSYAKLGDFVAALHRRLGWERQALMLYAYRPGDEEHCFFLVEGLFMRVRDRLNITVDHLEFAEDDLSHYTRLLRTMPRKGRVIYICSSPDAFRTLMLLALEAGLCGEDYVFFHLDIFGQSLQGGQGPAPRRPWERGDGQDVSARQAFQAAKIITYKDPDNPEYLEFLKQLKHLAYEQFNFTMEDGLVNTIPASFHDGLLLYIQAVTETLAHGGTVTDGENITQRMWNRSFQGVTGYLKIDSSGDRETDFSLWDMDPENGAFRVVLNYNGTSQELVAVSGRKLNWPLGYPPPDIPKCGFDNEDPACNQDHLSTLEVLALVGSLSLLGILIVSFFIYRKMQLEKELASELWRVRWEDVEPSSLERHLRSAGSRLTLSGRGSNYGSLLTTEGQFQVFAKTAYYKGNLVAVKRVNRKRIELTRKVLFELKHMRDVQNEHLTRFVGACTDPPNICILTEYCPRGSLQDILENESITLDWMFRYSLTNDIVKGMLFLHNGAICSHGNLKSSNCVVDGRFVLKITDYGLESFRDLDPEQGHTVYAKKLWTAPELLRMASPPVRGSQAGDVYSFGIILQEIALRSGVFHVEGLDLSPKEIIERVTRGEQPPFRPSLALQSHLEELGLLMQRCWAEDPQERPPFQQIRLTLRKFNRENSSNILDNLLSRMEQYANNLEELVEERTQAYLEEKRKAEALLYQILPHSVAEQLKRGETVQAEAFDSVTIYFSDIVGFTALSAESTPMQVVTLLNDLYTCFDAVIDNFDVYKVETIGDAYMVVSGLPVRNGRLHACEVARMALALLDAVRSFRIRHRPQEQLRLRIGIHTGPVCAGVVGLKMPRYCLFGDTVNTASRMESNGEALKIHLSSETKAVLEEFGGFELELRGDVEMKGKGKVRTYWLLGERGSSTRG
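Compound pre-incubated 30 min at room temperature on GloSensor-loaded HEK293 cells stably carrying hNpr1 and the pGS-40F cGMP biosensor. Stimulation uses hNppA at 0.1 nM final; luminescence is taken at baseline and 20 min post-agonist.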
Numbers stand for hits; - = inactive; ? = inconclusive; . = not tested or not shown. The list is not random: actives were taken first. Their share in the collection is about 11%. Unless noted, calls follow the shape of the dose curve; as a rule, active = well fitted curve in the direction sought with a large enough effect; inconclusive = small, poorly fitted or top-dose-only effect, or another doubt; inactive = no such curve, though single readings can be large; an effect the other way counts as inactive or inconclusive.

SMILES	HEK cytotox	FLuc inh	3T3 cytotox	NPR1 antag
Cc1ccc(-c2noc([C@@H]3C[C@H](NS(=O)(=O)c4ccc(F)cc4)CN3C)n2)cc1	?	45µM	?	-
N[C@H]1CCN2C(=O)c3cc(-c4ccc(Cl)cc4)ccc3NC(=O)[C@@H]2C1	39.8µM	-	31.6µM	-
COc1ccccc1Cn1c(=O)c(C(=O)N2CCN(C(=O)C3CCCC3)CC2)nc2cccnc21	?	.	-	.
COC(=O)c1ccc2nc(C[C@@H]3C[C@@H](C(C)C)[C@H](CNC(=O)CCCC(=O)O)C=C3C)[nH]c2c1	?	-	-	-
CC1Oc2ccc(NC(=O)c3ccc(F)cc3)cc2CN(Cc2ccccc2Cl)C1=O (centres undefined)	?	-	?	-
COc1ccc(-c2ccnc(N[C@H]3CO[C@H]4[C@@H]3OC[C@@H]4NC(=O)c3ccc4c(c3)OCO4)n2)cc1	31.6µM	-	?	?
COC[C@@H]1OC[C@@]2(C)C3CC[C@@H](O)[C@@H](CC(=O)NCc4ccc(F)cc4)[C@]3(C)CC[C@H]2O1 (some centres undefined)	-	-	-	-
CN(C)c1ccc(NC(=S)N[C@H]2CO[C@H]3[C@@H]2OC[C@H]3OC(=O)Nc2cccc3ccccc23)cc1	-	31.6µM	?	-
COc1ccccc1CN1Cc2[nH]cnc2C[C@H]1c1nc(-c2cccc(C)c2)no1	63µM	-	71µM	-
Cc1ncsc1C(=O)N1CC(COc2ccccc2)C2(C1)CN(c1ccccc1)C2 (centres undefined)	100µM	-	?	-
O=C(c1cccc(Cl)c1)N1CCC(N(C(=O)C2CC2)C2CCOCC2)CC1	-	-	-	-
Cc1ccccc1N1CCCN(Cc2cccc(CCN)c2)CC1	28µM	-	?	-
O=C(Nc1cccc2ccccc12)O[C@@H]1CO[C@H]2[C@@H]1OC[C@@H]2NC(=S)Nc1cccc2ccccc12	?	-	?	-
CN(C)C(=O)c1cc(-c2ccc(Cl)cc2)cn1C	?	?	-	-
O=C(O)c1cccc(-c2n[nH]c3c2CC(=O)N(c2ccccc2)C3)c1	?	63µM	?	-
Cc1noc(C)c1[S+](=O)([O-])N1CCCC1C(=O)N1CCC(N2Cc3cccn3C2=O)CC1 (centres undefined)	-	.	-	.
O=S(=O)(Cc1ccccc1F)N1CCCC(CN2CCOCC2)CC1 (centres undefined)	-	-	-	-
Cc1nc(CN2C[C@H](C(=O)Nc3ccc(F)cc3)C[C@@H]2c2ccc(F)cc2)cs1	100µM	-	100µM	-
CCC(C)NC(=O)C1CCCN1Cc1cccc(-c2ccc(C)c(Cl)c2)c1 (centres undefined)	22µM	.	35µM	.
OC[C@H]1CCN(Cc2ccc(-c3cccc(Cl)c3Cl)o2)C[C@@H]1O	?	?	-	10µM
CO[C@@H]1COCC[C@H]1NC1CCN(c2ncc3ccc(F)cc3n2)CC1	-	-	-	-
COCCN1C(=O)c2ccccc2C(C(=O)Nc2ccccc2O)C12CCCCC2 (centres undefined)	-	-	-	-
O=C1Nc2ccc(-c3cccc(C(F)(F)F)c3)cc2C(=O)N2CCN(C(=O)c3cccs3)C[C@H]12	22.4µM	-	44.7µM	-
CC(C)CNC(=O)c1cc(-c2cccc(C(F)(F)F)c2)nc2c1cnn2C	-	.	-	.
O=C(NC1CCCN(c2ccnc3ccnn23)C1)c1ccc(C(F)(F)F)cc1 (centres undefined)	28.2µM	.	?	.
SMILES	HEK cytotox	FLuc inh	3T3 cytotox	NPR1 antag
Cc1nn(Cc2ccccc2)c(C)c1[C@@H]1C=C[C@@H](NC(=O)c2cccs2)C1	?	-	?	-
CN(C)c1ncc2c(n1)C(C)(C(=O)NCc1cccc(F)c1)CCC2 (centres undefined)	?	-	?	-
Cc1ccccc1CC(=O)NCc1nnc2cc(-c3nc(C4CC4)no3)ccn12	-	-	-	-
CNC(=O)N1CCCCC1c1nc(CCOCC2CCOCC2)no1 (centres undefined)	-	.	-	.
O=C(NCc1ccc(C(F)(F)F)cc1)C1CCCN(c2nccc(Nc3ccccc3F)n2)C1 (centres undefined)	?	.	32µM	.
CCN1c2cc(C(=O)Nc3ccc(OC)cc3)ccc2C(=O)N2CCCC21 (centres undefined)	-	-	-	-
O=C(CC1CCCN(c2cnn(CC3CC3)c(=O)c2)C1)N1CCN(c2ccccc2)CC1 (centres undefined)	50µM	-	?	?
O=S(=O)(Cc1ccccc1)N1CCC(OC2CCN(Cc3ccccc3)CC2)CC1	?	-	?	-
Cc1ccc(-c2cccc(CN3CCCC3C(=O)NC3CCC3)c2)cc1Cl (centres undefined)	28µM	.	40µM	.
Fc1ccc(OCCc2noc(C3CCCNC3)n2)cc1 (centres undefined)	-	-	-	-
COc1ccc(S(=O)(=O)N2CCOC[C@H](Oc3ccccc3)C2)cc1	63µM	-	?	-
COc1cccc(C(=O)Nc2ccc3c(c2)CN(Cc2ccccc2F)C(=O)CO3)c1	?	?	?	-
COC1CN(c2cccc(F)c2)C12CCN(C(=O)NC1CCCCC1)CC2 (centres undefined)	44.7µM	-	?	-
Cc1ccc(-c2cccc(CN3CCCC(NC(=O)NC4CCCC4)C3)c2)cc1Cl (centres undefined)	-	.	-	.
CCOc1ccc(CC(=O)N2CCC3(CC2)N=C(c2ccc(C)cc2)NO3)cc1	-	-	-	-
COc1cncc(-c2cn(C)c(=O)n3cc(CNc4ccccc4)nc23)c1	?	-	?	-
CC1(C(=O)NC2CC2)CCc2cnc(Nc3ccccc3)nc21 (centres undefined)	40µM	-	28µM	?
CN1CC(C(=O)NCCc2ccc(F)cc2)NC1=O (centres undefined)	-	.	-	.
CC(=O)Nc1cccc(-c2ccc3c(n2)CN(Cc2ccccc2F)C(=O)CO3)c1	?	-	?	-
O=C(c1ccccc1OC1CCN(Cc2ccc(-n3cccn3)cc2)CC1)N1CCCCC1	?	-	-	-
CCC(=O)N1Cc2ccccc2CC2(CCN(CC3CCNCC3)CC2)C1	-	.	-	.
CCN1c2cc(C(=O)NCc3ccc(SC)cc3)ccc2C(=O)N2CCCCCC21 (centres undefined)	?	-	?	-
COc1ccc(CN2Cc3[nH]cnc3C[C@H]2C(=O)N(C)Cc2ccccc2)c2ccccc12	39.8µM	-	?	-
CCN1CCN(C2(C(=O)N3CCC(COC)C3)Cc3ccccc3C2)CC1 (centres undefined)	-	-	-	-
CCOC(=O)[C@@H]1CN(C(=O)OC)[C@H]2c3ccc(OC)cc3O[C@@H]12	?	.	-	.
O=C(NCc1ccc(Cl)cc1)[C@@H]1Cc2nc[nH]c2CN1Cc1ccc(Cl)cc1	31.6µM	-	44.7µM	?
O=C1COc2ccc(-c3ccc(F)c(Cl)c3)nc2CN1Cc1nc2ccccc2s1	50µM	-	?	-
CC1Oc2ccc(NC(=O)Cc3ccc(F)cc3)cc2CN(Cc2ccc(Cl)cc2)C1=O (centres undefined)	40µM	-	28µM	-
